# Test results as given in PubChem BioAssay (NCATS).
# Inconclusive results are not listed. A call without a number means that no potency is given here. Calls of active or inactive are those of the source. Calls come from the whole dose curve; as a rule, active = well fitted inhibition curve with a large enough effect; inconclusive = small, poorly fitted or top-dose-only effect; inactive = flat fitted curve, though single readings scatter.
# Assay: BET inhibitor-based combinations targeting novel dependencies in MECOM-rearranged (r) AML: AML-194 cell line (AID 2202237; note: nearly all actives have a fitted effect of over 40% in size)
# Details: AML-194 (MECOM-r AML) viability, CellTiter-Glo, 48 h; series mostly up to 46 µM
# Summary of the method: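 Each compound was tested at eleven concentrations on cells seeded at 500/well. After two days' incubation, ATP-based luminescence reported viability; responses relative to DMSO and blank wells yielded AUC and cell-line-centred Z-AUC.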
row,Compound,Potency
1,CC1=C(/C=C/C(C)=C/C=C/C(C)=C/C(=O)O)C(C)(C)CCC1,inactive
2,COc1ccccc1N1CCN(CC(O)COc2cccc3ccccc23)CC1 (configuration not stated),inactive
3,Cc1[nH]c(=O)c(C#N)cc1-c1ccc2nccn2c1,inactive
4,NNCCc1ccccc1,inactive
5,COc1cc(/C=C(\C#N)C(=O)Nc2nnc(C(F)(F)F)s2)ccc1OCc1ccc(C(F)(F)F)cc1C(F)(F)F,inactive
6,Clc1ccc2c(N3CCN(CCCN4CCN(c5ccnc6cc(Cl)ccc56)CC4)CC3)ccnc2c1,inactive
7,CC1(C)NC(=O)N(c2ccc([N+](=O)[O-])c(C(F)(F)F)c2)C1=O,inactive
8,Cn1ccc2cc3c(cc21)CCN3C(=O)Nc1cccnc1,inactive
9,O=C1Nc2ccc(I)cc2/C1=C/c1cc(Br)c(O)c(Br)c1,inactive
10,COc1ccccc1OCC(O)CN1CCN(CC(=O)Nc2c(C)cccc2C)CC1 (configuration not stated),inactive
11,Cc1c(OCC(F)(F)F)ccnc1CS(=O)c1nc2ccccc2[nH]1 (configuration not stated),inactive
12,COc1ccc(/C=C/C(=O)Nc2ccccc2C(=O)O)cc1OC,inactive
